Source: PubChem (University of Kansas High Throughput Screening Laboratory)
mHTT CaM bind = mHTT-calmodulin interaction abrogation | 190,000 tested, 3.6% active | inhibition, % at 15 µM | AID 1671202 | AlphaScreen His-mHTT/GST-CaM binding, luminescence;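 also: 0% = both proteins with DMSO and 100% = one protein alone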
Pf apPOL block = Pf-apPOL DNA polymerase inhibition | Recombinant Pf-apPOL, molecular beacon fluorescence, 1.5 h | inhibition, % at 10 µM | 210,000 tested, 0.25% active | AID 1794808
* hit, by the source's call; . = no result shown. An excerpt weighted towards active compounds, which were near 3.6% of everything screened. Rule as the data show it: active = inhibition above about 50%; inactive = the rest.

SMILES | mHTT CaM bind | Pf apPOL block
Cc1c(NC(=O)c2ccccc2F)cccc1-c1nc2cc(Cl)ccc2o1 | -18 | 3
CC(C)NC(=O)c1csc(COc2ccc(Cl)cc2)n1 | -5 | -9
COc1ccc(NC(=O)C23CC4CC(CC(C4)C2)C3)c([N+](=O)[O-])c1 | 10 | 1
COc1cc(OC)cc(C2=NC3(CCCC3)N(C(=O)c3ccc(OC)c(OC)c3)C2=S)c1 | 85* | -4
COc1ccc(C2CC(c3cc(Cl)ccc3O)=NC3(CCN(C(C)=O)CC3)N2)cc1 (configuration not stated) | 100* | -4
Cc1cc(NC(=O)Cn2cc3c(n2)CCCCC3)ccc1Br | -7 | 0
COc1ccc(N2CC(c3nnc(NC(=O)Cc4cccc(F)c4)o3)CC2=O)cc1 (configuration not stated) | 29 | -3
Cc1cccc(NCC(O)Cn2c(C)c(C)c3ccccc32)c1 (configuration not stated) | 91* | 4
CC1(C)CC(=O)C2=C(C1)Nc1nc(-c3ccccc3)nn1C2c1ccc(F)cc1 (configuration not stated) | 78* | -1
CCCN1C(=O)/C(=C\c2nc3ccccc3c(=O)n2-c2ccccc2[N+](=O)[O-])c2ccccc21 | 38 | -16
CC1(C)OC(=O)C(=Cc2ccc(-c3ccc([N+](=O)[O-])cc3)o2)C(=O)O1 | 2 | -4
O=C1c2ccccc2-c2cc(Cl)nc3ccc(Cl)c1c23 | 5 | -2
O=C1CCCC2=C1C(c1ccc3c(c1)OCO3)C1C(=O)c3ccccc3C1=N2 (configuration not stated) | 55* | -5
OC[C@@H]1[C@@H](c2ccc(F)cc2)C(c2ccc(F)cc2)=NN1c1ccccc1 | 89* | -6
CCC(=O)N1CCc2c(c(COCc3ccc(Cl)cc3)nn2C)C1 | 52* | -14
COc1ccc(NC(=O)c2c(Cl)cc(Cl)nc2Cl)cc1 | -8 | -1
Cn1nc(-c2nc(-c3ccccc3F)no2)c2c1CCN(C(=O)c1ccsc1)C2 | 20 | -1
CC1(C)CC(=O)C2=C(C1)Nc1ccccc1NC2c1ccc(-c2ccc([N+](=O)[O-])cc2Cl)o1 (configuration not stated) | 50 | -3
CCN(CC)C(=O)Oc1ccc2c(-c3cc4cccc(OC)c4oc3=O)cc(=O)oc2c1 | -2 | -4
COc1ccc(NCc2ccc([N+](=O)[O-])s2)c(OC)c1 | 67* | 22
COc1ccc(-c2cc3ccc(OC(=O)C(C)C)cc3oc2=O)c(OC)c1 | 78* | -1
CCCCN(CC)C(=O)c1ccccc1OCC | -5 | -14
COc1cc2c(cc1O)CC[C@@H]1[C@@H]2CC[C@]2(C)[C@@H](O)CC[C@@H]12 | . | -3
COc1cc(C2Nc3c(C)cccc3C3C=CCC32)cc(Br)c1OC (configuration not stated) | 0 | -2
O=[N+]([O-])c1ccc(N2CCSCC2)nc1 | 0 | 66*
SMILES | mHTT CaM bind | Pf apPOL block
COc1cccc(CCNC2CC(=O)N(c3ccc(NC(C)=O)cc3)C2=O)c1 (configuration not stated) | 4 | -6
COc1ccccc1NC1=CC(=NS(=O)(=O)c2cccs2)c2ccccc2C1=O | 91* | -15
CC1(C)CC(=O)C2=C(C1)OC(N)=C(C#N)C2c1ccc(Br)cc1 (configuration not stated) | 4 | -5
COc1cc(/C=C2/SC(c3ccc(C)cc3)=NC2=O)ccc1O | 53* | 1
CC1=NN(c2cccc(F)c2)C(=O)/C1=C/c1ccc(N(C)C)cc1 | 10 | -10
N#Cc1cc2c(=O)n3ccccc3nc2n(Cc2ccccc2)c1=N | -1 | 5
O=C(Nc1nc2c(s1)CN(C(=O)COc1ccccc1)CC2)c1cnccn1 | 9 | 11
O=CC1=C(c2ccccc2)Oc2ccccc2O1 | 51* | -6
CC1CCN(Cc2csc(N3CCN(C(=O)c4ccccc4)CC3)n2)CC1 | 6 | -2
Cc1cc(-c2ccccc2)nc2cc(C(=O)N3CCOCC3)nn12 | 5 | -2
Cc1cc2c(=O)n(C(C)C(=O)N3CCN(c4cccc(Cl)c4)CC3)ccc2o1 (configuration not stated) | 97* | 1
c1cncc(-c2n[nH]c(-c3cccnc3)n2)c1 | . | -3
O=C(CC1(O)C(=O)Nc2ccc(Cl)cc21)c1ccco1 (configuration not stated) | 1 | -5
C=CCOc1ccccc1CN1CCCCC1 | 0 | 2
CCC(=O)Nc1nc(C)c(-c2csc(Nc3cccc(C(C)=O)c3)n2)s1 | 10 | -5
O=[N+]([O-])c1ccc(C2Nc3c(O)cc(Cl)c([N+](=O)[O-])c3C3C=CCC32)cc1 (configuration not stated) | 92* | -5
O=[N+]([O-])c1ccc(Nc2nccs2)c([N+](=O)[O-])c1 | -1 | .
CC(C)CC(C(=O)Nc1cccc(O)c1)N1C(=O)c2ccccc2C1=O (configuration not stated) | 10 | -8
COC(=O)Nc1ccc(C)cc1Br | -4 | 0
C=CCn1c(=N)n(CC(O)c2ccc(Br)cc2)c2ccccc21 (configuration not stated) | 6 | -3
C[C@H](c1ccccc1)N1C[C@H](COCc2ccccc2)Oc2cc(N3CCC[C@@H]3CO)ccc2S1(=O)=O | 30 | -10
COc1cccc(C(=O)N2CCN(c3ccc(Nc4ccccn4)nn3)CC2)c1OC | 14 | -9
Clc1ccc2c(c1)C1CC(c3cccnc3)=NN1C1(CCCCC1)O2 (configuration not stated) | 51* | -23
O=C(/C=C/c1ccc(-c2ccc(Cl)cc2)o1)c1ccco1 | 58* | -4
O=[N+]([O-])c1cccc(C2N(c3ccccc3)CCN2c2ccccc2)c1 | . | -3
COc1ccccc1C1CC(c2ccc(C)cc2)Nc2nc(N)nn21 (configuration not stated) | 47 | -4
CCc1oc2cc(O)ccc2c(=O)c1-c1nc2ccccc2n1C | 0 | -2
CCOc1ccc2c(c1)-c1c(sn(-c3ccc(C(C)C)cc3)c1=S)C(C)(C)N2 | 76* | .
